Laboratory results: PubChem BioAssay AID1159580 (chemical genetic matrix, 2015)
Screen size: about 5,500 compounds; about 2,000 (36%) were called active. About 18% were inconclusive and are not listed. No stated cut-off is given here; in the data, active means normalized growth mostly below about 0.91 (no sharp cut-off); inconclusive means no clear call, values can overlap the other calls; inactive means mostly above about 0.92. Some of the results follow.

Assay: chemical genetic growth profiling, strain panel (AID 1159580);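 further: tested at 20 µM; growth read once vehicle control cultures reached saturation at 30 °C; 1 = growth at the plate median or of vehicle wells; lower values mean less growth of the strain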
Settings: growth OD
[1] = S. cerevisiae deletion strains, locus YDL101C, strain DUN1, hits give low values
[2] = S. cerevisiae deletion strains, locus YHR030C, strain SLT2, hits give low values

Measured: normalized growth

O=C(SCc1c(Cl)cccc1Cl)c1ccc([N+](=O)[O-])o1
active: S. cerevisiae deletion strains, locus YDL214C, strain PRR2, hits give low values 0.456 | S. cerevisiae deletion strains, locus YDR477W, strain SNF1, hits give low values 0.295 | S. cerevisiae deletion strains, locus YER123W, strain YCK3, hits give low values 0.422 | S. cerevisiae deletion strains, locus YER133W, strain GLC7, hits give low values 0.553 | S. cerevisiae deletion strains, locus YFR019W, strain FAB1, hits give low values 0.612 | S. cerevisiae deletion strains, locus YGR040W, strain KSS1, hits give low values 0.324 | S. cerevisiae deletion strains, locus YGR052W, strain FMP48, hits give low values 0.502 | S. cerevisiae deletion strains, locus YGR092W, strain DBF2, hits give low values 0.221 | [2] 0.179 | S. cerevisiae deletion strains, locus YHR079C, strain IRE1, hits give low values 0.334 | S. cerevisiae deletion strains, locus YHR082C, strain KSP1, hits give low values 0.332 | S. cerevisiae deletion strains, locus YHR205W, strain SCH9, hits give low values 0.0602 | S. cerevisiae deletion strains, locus YJL157C, strain FAR1, hits give low values 0.477 | S. cerevisiae deletion strains, locus YJR066W, strain TOR1 (second series), hits give low values 0.351 | S. cerevisiae deletion strains, locus YJR066W, strain TOR1, hits give low values 0.425 | S. cerevisiae deletion strains, locus YKL048C, strain ELM1, hits give low values 0.65 | S. cerevisiae deletion strains, locus YKL067W, strain YNK1, hits give low values 0.652 | S. cerevisiae deletion strains, locus YKL101W, strain HSL1, hits give low values 0.571 | S. cerevisiae deletion strains, locus YKL203C, strain TOR2, hits give low values 0.438 | S. cerevisiae deletion strains, locus YLR113W, strain HOG1, hits give low values 0.4 | S. cerevisiae deletion strains, locus YLR133W, strain CKI1, hits give low values 0.499 | S. cerevisiae deletion strains, locus YLR403W, strain SFP1, hits give low values 0.201 | S. cerevisiae deletion strains, locus YML070W, strain DAK1, hits give low values 0.547 | S. cerevisiae deletion strains, locus YMR205C, strain PFK2 (second series), hits give low values 0.677 | S. cerevisiae deletion strains, locus YNL020C, strain ARK1, hits give low values 0.48 | S. cerevisiae deletion strains, locus YNL183C, strain NPR1, hits give low values 0.438 | S. cerevisiae deletion strains, locus YNL307C, strain MCK1 (second series), hits give low values 0.247 | S. cerevisiae deletion strains, locus YOL136C, strain PFK27, hits give low values 0.406 | S. cerevisiae deletion strains, locus YOR061W, strain CKA2, hits give low values 0.633 | S. cerevisiae deletion strains, locus YOR119C, strain RIO1, hits give low values 0.445 | S. cerevisiae deletion strains, locus YOR231W, strain MKK1, hits give low values 0.578 | S. cerevisiae deletion strains, locus YPL031C, strain PHO85, hits give low values 0.396 | S. cerevisiae deletion strains, locus YPL153C, strain RAD53, hits give low values 0.614 | S. cerevisiae deletion strains, locus YPL204W, strain HRR25, hits give low values 0.371 | S. cerevisiae deletion strains, locus YPL256C, strain CLN2, hits give low values 0.232
inactive: S. cerevisiae deletion strains, locus YAR019C, strain CDC15, hits give low values 0.954 | S. cerevisiae deletion strains, locus YBL105C, strain PKC1, hits give low values 0.96 | S. cerevisiae deletion strains, locus YBR135W, strain CKS1, hits give low values 0.968 | S. cerevisiae deletion strains, locus YBR136W, strain MEC1, hits give low values 0.969 | S. cerevisiae deletion strains, locus YBR160W, strain CDC28, hits give low values 0.964 | S. cerevisiae deletion strains, locus YDL017W, strain CDC7, hits give low values 0.967 | S. cerevisiae deletion strains, locus YDL028C, strain MPS1, hits give low values 0.969 | [1] 0.978 | S. cerevisiae deletion strains, locus YDL108W, strain KIN28, hits give low values 0.961 | S. cerevisiae deletion strains, locus YDL132W, strain cdc53, hits give low values 0.967 | S. cerevisiae deletion strains, locus YDR052C, strain DBF4, hits give low values 0.967 | S. cerevisiae deletion strains, locus YDR054C, strain cdc34, hits give low values 0.95 | S. cerevisiae deletion strains, locus YDR226W, strain ADK1, hits give low values 0.959 | S. cerevisiae deletion strains, locus YFL009W, strain cdc4, hits give low values 0.955 | S. cerevisiae deletion strains, locus YFL029C, strain CAK1, hits give low values 0.951 | S. cerevisiae deletion strains, locus YFR003C, strain YPI1, hits give low values 0.962 | S. cerevisiae deletion strains, locus YFR028C, strain CDC14, hits give low values 0.962 | S. cerevisiae deletion strains, locus YIL147C, strain SLN1, hits give low values 0.972 | S. cerevisiae deletion strains, locus YJL095W, strain BCK1, hits give low values 0.624 | S. cerevisiae deletion strains, locus YJL128C, strain PBS2, hits give low values 0.868 | S. cerevisiae deletion strains, locus YJR016C, strain ILV3, hits give low values 0.965 | S. cerevisiae deletion strains, locus YKL193C, strain SDS22, hits give low values 0.954 | S. cerevisiae deletion strains, locus YMR001C, strain CDC5, hits give low values 0.942 | S. cerevisiae deletion strains, locus YMR277W, strain FCP1, hits give low values 0.968 | S. cerevisiae deletion strains, locus YNL006W, strain LST8, hits give low values 0.976 | S. cerevisiae deletion strains, locus YNL161W, strain CBK1, hits give low values 0.965 | S. cerevisiae deletion strains, locus YNL207W, strain RIO2, hits give low values 0.947 | S. cerevisiae deletion strains, locus YNL222W, strain SSU72, hits give low values 0.971 | S. cerevisiae deletion strains, locus YOL078W, strain AVO1, hits give low values 0.963 | S. cerevisiae deletion strains, locus YOR329C, strain SCD5, hits give low values 0.964 | S. cerevisiae deletion strains, locus YPL209C, strain IPL1, hits give low values 0.976 | S. cerevisiae deletion strains, locus YPR025C, strain CCL1, hits give low values 0.959 | S. cerevisiae deletion strains, locus YPR106W, strain ISR1, hits give low values 0.985 | S. cerevisiae deletion strains, locus YPR111W, strain DBF20, hits give low values 0.978 | S. cerevisiae deletion strains, strain NNK1, hits give low values 0.959 | S. cerevisiae deletion strains, strain TSCII, hits give low values 0.939

O=C(NC(=S)Nc1ccc(Cl)cc1)c1ccc([N+](=O)[O-])o1
inactive: S. cerevisiae deletion strains, locus YAL013W, strain DEP1, hits give low values 0.958 | S. cerevisiae deletion strains, locus YBR229C, strain ROT2, hits give low values 0.975 | [1] 1.03 | S. cerevisiae deletion strains, locus YDL134C, strain PPH21, hits give low values 0.999 | S. cerevisiae deletion strains, locus YDR150W, strain NUM1, hits give low values 0.964 | S. cerevisiae deletion strains, locus YEL061C, strain CIN8, hits give low values 0.98 | S. cerevisiae deletion strains, locus YGR078C, strain PAC10, hits give low values 0.963 | [2] 0.714 | S. cerevisiae deletion strains, locus YHR087W, strain rtc3, hits give low values 0.955 | S. cerevisiae deletion strains, locus YJR043C, strain POL32, hits give low values 0.985 | S. cerevisiae deletion strains, locus YJR075W, strain HOC1, hits give low values 0.984 | S. cerevisiae deletion strains, locus YLR039C, strain RIC1, hits give low values 0.899 | S. cerevisiae deletion strains, locus YLR058C, strain SHM2 (second series), hits give low values 0.984 | S. cerevisiae deletion strains, locus YLR085C, strain ARP6, hits give low values 0.892 | S. cerevisiae deletion strains, locus YLR262C, strain YPT6, hits give low values 0.917 | S. cerevisiae deletion strains, locus YML094W, strain GIM5, hits give low values 0.945 | S. cerevisiae deletion strains, locus YMR219W, strain ESC1, hits give low values 0.978 | S. cerevisiae deletion strains, locus YMR263W, strain SAP30, hits give low values 0.985 | S. cerevisiae deletion strains, locus YNL128W, strain TEP1, hits give low values 0.979 | S. cerevisiae deletion strains, locus YNL153C, strain GIM3, hits give low values 0.999 | S. cerevisiae deletion strains, locus YNL298W, strain CLA4 (second series), hits give low values 0.912 | S. cerevisiae deletion strains, locus YNL322C, strain KRE1, hits give low values 0.96 | S. cerevisiae deletion strains, locus YNR030W, strain Alg12, hits give low values 0.956 | S. cerevisiae deletion strains, locus YOL006C, strain TOP1, hits give low values 0.999 | S. cerevisiae deletion strains, locus YPL055C, strain LGE1, hits give low values 0.937 | S. cerevisiae deletion strains, locus YPL241C, strain CIN2, hits give low values 1.08 | S. cerevisiae strains, strain wild type, hits give low values 0.981
active: S. cerevisiae deletion strains, locus YPR135W, strain CTF4, hits give low values 0.577
